Results: PubChem BioAssay (NCI)
Compounds without any hit were thinned out: in the full panel of roughly 83,000, 20% have a hit.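 Treatment: one concentration, 48 hours, 96-well format. Scoring: percent growth, with anything below 10 considered active.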 A number with no mark means an inactive call. Calls of active or inactive are those of the source.

What was measured:
Assay in all cases: NCI-60 one-dose screen, 48 h (100 = growth as untreated, 0 = no growth, -100 = all killed)
HT29 colon = conditions: 10 µM unless noted
SNB-75 CNS = conditions: 10 µM unless noted
SNB-19 CNS = conditions: 10 µM unless noted
U251 CNS = conditions: 10 µM unless noted
PC-3 prostate = conditions: 10 µM unless noted
UACC-62 melanoma = conditions: 10 µM unless noted
LOX IMVI melanoma = conditions: 10 µM unless noted
SK-MEL-28 melanoma = conditions: 10 µM
SK-MEL-2 melanoma = conditions: 10 µM unless noted
EKVX NSCLC = conditions: 10 µM unless noted
SN12C renal = conditions: 10 µM unless noted
UO-31 renal = conditions: 10 µM unless noted
TK-10 renal = conditions: 10 µM unless noted
ACHN renal = conditions: 10 µM unless noted
CAKI-1 renal = conditions: 10 µM unless noted
A498 renal = conditions: 10 µM unless noted
CCRF-CEM leukemia = conditions: 10 µM unless noted
MOLT-4 leukemia = conditions: 10 µM unless noted
SK-MEL-5 melanoma = conditions: 10 µM unless noted
SR leukemia = conditions: 10 µM unless noted

| Compound | growth (HT29 colon) | growth (SNB-75 CNS) | growth (SNB-19 CNS) | growth (U251 CNS) | growth (PC-3 prostate) | growth (UACC-62 melanoma) | growth (LOX IMVI melanoma) | growth (SK-MEL-28 melanoma) | growth (SK-MEL-2 melanoma) | growth (EKVX NSCLC) | growth (SN12C renal) | growth (UO-31 renal) | growth (TK-10 renal) | growth (ACHN renal) | growth (CAKI-1 renal) | growth (A498 renal) | growth (CCRF-CEM leukemia) | growth (MOLT-4 leukemia) | growth (SK-MEL-5 melanoma) | growth (SR leukemia) |
| --- | --- | --- | --- | --- | --- | --- | --- | --- | --- | --- | --- | --- | --- | --- | --- | --- | --- | --- | --- | --- |
| O=c1oc2ccc(Cl)cc2c(=O)n1-c1cc(C(F)(F)F)cc(C(F)(F)F)c1 | 1.92% (active) | -36.2% (active) | 13.5% | -15.2% (active) | 11.9% | -34.7% (active) | -15.5% (active) | -18.9% (active) | -34.2% (active) | 5.27% (active) | 1.28% (active) | 6.17% (active) | 0.337% (active) | 3.99% (active) | -24.7% (active) | -68.8% (active) | 5.13% (active) | -16.9% (active) |  |  |
| COc1ccccc1CNC(=O)C1c2ccccc2C(=O)N(CC(C)C)C1c1cccs1 (stereo not drawn) | 11.9% | 67.5% | 90.6% | 49.7% | 47.8% | 46.4% |  | 58.1% | 87.2% |  | 76.6% | 92% | 75.9% | 54.2% | 53.4% | 42.4% | 24% | 27.1% | 52.2% | 17.3% |
| O=C(Nc1ccc(F)cc1F)c1cc(Br)ccc1O | 27.8% | -17.9% (active) | 12.1% | 3.39% (active) | -8.08% (active) | -19.7% (active) | 17% | 16.5% | -27.5% (active) | 8.29% (active) | -7.89% (active) | 1.12% (active) | 2.49% (active) | 1.37% (active) | -26.3% (active) | -49.5% (active) | 10.6% | 0.366% (active) |  |  |
| CCOC(=O)c1cc2c(n1Cc1ccccc1)-c1oncc1CCC2 | 37.7% | 75.6% | 88.1% | 85.8% | 80.6% | 51.8% |  | 67% | 83.5% |  | 82.2% | 62.5% | 114% | 83.8% | 74% | 74.7% | 66.4% | 72% | 66.6% | 14.1% |
| CCCCc1ccc(NS(=O)(=O)c2cc3c4c(c2)CCN4C(=O)CC3)cc1 | 29.9% | 33.9% | 26.8% | 11% | 38.3% | -28.9% (active) |  | 40.5% | 40.8% |  | 9.46% (active) | 5.85% (active) | 33.8% | 15.5% | 9.87% (active) | -27.7% (active) | 5.87% (active) | 1.64% (active) | 0.989% (active) | 3.07% (active) |
| COc1cccc(-c2nn(C)c3sc(C(=O)NCCN4CCN(c5ccccc5F)CC4)cc23)c1 | 17% | 64.8% | 92.4% | 59% | 38.3% | -72.1% (active) |  | -75.2% (active) | 99.4% |  | 60.9% | 65.9% | 83.9% | 85.3% | 68% | 39% | 1.87% (active) | 7.79% (active) | -79.6% (active) | -39.5% (active) |
| CC[C@]1(O)C[C@@H]2CN(CCc3c([nH]c4ccccc34)[C@@](C(=O)OC)(c3cc4c(cc3OC)N(C)[C@H]3[C@@](O)(C(=O)OC)[C@H](OC(C)=O)[C@]5(CC)C=CCN6CC[C@]43[C@@H]65)C2)C1 | 8.06% (active) | 3.82% (active) | 29.8% | 16.6% | 20% | 34.4% | 15.3% | 66% | 39.8% | 38.8% | 27% | 41.6% | 45.5% | 30.1% | 4.83% (active) | -12.5% (active) | 13.8% | 26.5% |  |  |
| COc1ccc(C2NCCc3c2[nH]c2ccccc32)cc1CN1CCN(c2ccc(F)cc2)CC1 (stereo not drawn) | -3.33% (active) | 24.4% | 77.9% | 26% | 44.8% | 12.5% |  |  | 64.1% |  | 55.6% | 2.15% (active) | 56.6% | 64.7% | 28.8% | 89.8% | 16.3% | 23.6% | -40.7% (active) | 19.9% |
| CCOc1ccc(-c2nonc2NC(=O)c2cccc(C)c2)cc1OCC | 28.3% | 89.2% | 90.7% | 75% | 27.4% | 78.4% |  | 89.5% | 88.6% |  | 70.2% | 70% | 79.2% | 83.9% | 59.8% | 39.4% | 23.1% | 4.22% (active) | 35.2% | -34.7% (active) |
| COc1ccc(C(=O)C2CC2c2ccc(Cl)cc2)cc1 (stereo not drawn) | 104% | 75.6% | 117% | 82.4% | 72.5% | 84.9% |  | 107% | 89% |  | 85% | 64.4% | 103% |  | 87.9% | 114% | 9.89% (active) | 41.2% | 96.7% | 77.8% |
| COc1ccccc1C(=O)O/N=C(\N)Cc1cccc2ccccc12 | 77.7% | 67% | 87.7% | 90.9% | 78.6% | 83.3% |  | 114% | 89.6% |  | 67.3% | 70.8% | 120% | 86.5% | 77% | 95.1% | 80.1% | 79% | 70.4% | 82.1% |
| O=C(Nc1ccccc1O)c1ccc(Oc2cccc(C(=O)Nc3ccccc3O)c2)cc1 | 77.7% | 31.1% | 21.7% | 11.8% | 32.6% | -33% (active) |  | 32.6% | 28.4% |  | 15.4% | 5.32% (active) | 28.3% | 15.8% | -0.0411% (active) | 20.5% | -6.44% (active) | -28.5% (active) | 10.9% | -28.6% (active) |
| O=C(Nc1ccc(F)c(Cl)c1)Nc1ccc(Cl)c(Cl)c1 | 51.8% | 79.7% | 92.8% | 63.4% | 77% | 58.9% |  | 70.1% | 79.7% |  | 75.8% | 79.2% | 101% | 96% | 76.1% | 69.6% | 64.8% | 43.9% | 59.6% | 10.2% |
| COc1ccccc1N1CCN(C(CNS(=O)(=O)c2ccc(Cl)cc2)c2cccnc2)CC1 (stereo not drawn) | 45.3% | 91.4% | 107% | 61.7% | 48.9% | 100% |  |  | 120% |  | 90.8% | 111% | 111% | 103% | 104% | 56.7% | 55.5% | 46.7% | 90.2% | 49.5% |
| CCN(CC)c1cc(C)c2cc(NC(=O)c3cccc(OC)c3)ccc2n1 | 67.8% | 81.6% | 84.3% | 55% | 39.5% | 81% |  | 85.2% | 98.6% |  | 79.1% | 81.6% | 114% |  | 73.2% | 29.2% | 24.8% | 32.7% | 57.3% | 43.5% |
| O=C(Nc1ccc(Cl)cc1)N1CCN(c2ccc3nncn3n2)CC1 | -28.6% (active) | -68.9% (active) | 80.3% | -74.7% (active) | 16.4% | -88.3% (active) |  | -95.5% (active) | 22% |  | 54.3% | 36.1% | 42.3% |  | 29.3% | 21.5% | -9.45% (active) | -41.5% (active) | -98.4% (active) | -40.5% (active) |
| CCOc1cccc(/C=N/NC(=O)C(=O)Nc2cccc(C(F)(F)F)c2)c1O | 41.3% | 68.1% | 41.3% | 22.9% | 44.5% | 2.68% (active) |  | 44.6% | 36.9% |  | 30.6% | 9.54% (active) | 46.1% | 16.6% | 9.87% (active) | 55.9% | 14.1% | 19.1% | -25.5% (active) | 15.9% |
| Oc1c(CN2CCN(c3ccccc3F)CC2)cc(Br)c2cccnc12 | -63.1% (active) | -92.2% (active) | -16.6% (active) | -83.5% (active) | 5.26% (active) | -42.5% (active) |  | -78% (active) | -54.3% (active) |  | 8.15% (active) | -69.6% (active) | -84.1% (active) |  | -17.3% (active) | 88.1% | 1.46% (active) | 5.58% (active) | -10.3% (active) | -6.68% (active) |
